From the supplement of paper PMC8728848
The sample as a whole holds a higher share of the strongest signals than the screen did.

Key:
Experiment in all cases: glycan array binding signal (z-score within array); higher = stronger binding
Details in all cases: glycan notation: IUPAC condensed, linker removed
[1] = molecular target: Neu5Ac(a2-3)Gal(b1-3)[Neu5Ac(a2-6)]GlcNAc(b1-3)[Fuc(a1-3)[Gal(b1-4)]GlcNAc(b1-6)]Gal(b1-4)Glc
Method in brief: (§1)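 From the Consortium for Functional Glycomics database, 3228 arrays were curated, keeping only those whose protein sequence was available. Binding is given as a within-array Z-score averaged across arrays sharing a protein sequence and across linkers. Negative Z-scores can be read as non-binding.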

[2] = molecular target: Neu5Ac(a2-3)Gal(b1-3)]Neu5Ac(a2-3)Gal(b1-4)]GlcNAc
Method in brief: as §1

[3] = molecular target: Neu5Ac(a2-3)Gal(b1-4)[Fuc(a1-3)]GlcNAc(b1-3)Gal
Method in brief: as §1

[4] = molecular target: Neu5Ac(a2-6)Gal(b1-4)GlcNAc(b1-2)Man(a1-6)[Gal(b1-4)GlcNAc(b1-2)Man(a1-3)]Man(b1-4)GlcNAc(b1-4)GlcNAc
Method in brief: as §1

[5] = molecular target: Neu5Ac(a2-6)Gal(b1-4)GlcNAc(b1-2)Man(a1-6)[Man(a1-3)]Man(b1-4)GlcNAc(b1-4)GlcNAc
Method in brief: as §1

[6] = molecular target: Neu5Ac(a2-6)Gal(b1-4)GlcNAc(b1-3)Gal(b1-4)GlcNAc(b1-3)Gal(b1-4)GlcNAc(b1-2)Man(a1-3)[Neu5Ac(a2-6)Gal(b1-4)GlcNAc(b1-3)Gal(b1-4)GlcNAc(b1-3)Gal(b1-4)GlcNAc(b1-2)Man(a1-6)]GalNAc
Method in brief: as §1

[7] = molecular target: Neu5Ac(a2-8)Neu5Ac(a2-3)Gal(b1-4)Glc
Method in brief: as §1

[8] = molecular target: Neu5Ac(a2-8)Neu5Ac(a2-3)Gal(b1-4)GlcNAc
Method in brief: as §1

[9] = molecular target: Neu5Ac(a2-8)Neu5Ac(a2-8)Neu5Ac(a2-8)Neu5Ac(a2-3)[GalNAc(b1-4)]Gal(b1-4)Glc
Method in brief: as §1

B1: FGFR2-Fc (protein)
chain: MVNVTDAISSGDDEDDTDGAEDFVSENSNNKRAPYWTNTEKMEKRLHAVPAANTVKFRCPAGGNPMPTMRWLKNGKEFKQEHRIGGYKVRNQHWSLIMESVVPSDKGNYTCVVENEYGSINHTYHLDVVERSPHRPILQAGLPANASTVVGGDVEFVCKVYSDAQPHIQWIKHVEKNGSKYGPDGLPYLKVLKHSGINSSNAEVLALFNVTEADAGEYICKVSNYIGQANQSAWLTVLPKQQAPGREKEITASPDYLETRPLEQKLISEEDLAANDILDYKDDDDKV
For B1, the “glycan array binding signal (z-score)” value [1] was 0.595, the “glycan array binding signal (z-score)” value [2] was -0.115 and the “glycan array binding signal (z-score)” value [3] was 1.09. The “glycan array binding signal (z-score)” value [4] was 0.258, the “glycan array binding signal (z-score)” value [5] was -0.126 and the “glycan array binding signal (z-score)” value [6] was 1.17. The “glycan array binding signal (z-score)” value [7] was -0.492, the “glycan array binding signal (z-score)” value [8] was -0.139 and the “glycan array binding signal (z-score)” value [9] was 0.963.
